# Screen size: about 410,000 compounds; about 18,000 (4.4%) were called active. Roughly 7% stayed inconclusive and do not appear here. The entries come from a sample that favours actives as a whole. A number with no mark means an inactive call. Cut-off read from the data, not from the text of the source: active = activity change below about -60%; inconclusive = no clear call, values can overlap the other calls; inactive = above about -39%.
# Assay: qHTS Assay for inhibitors of the human cytomegalovirus (HCMV)
# Settings: HFF cells, HCMV-luciferase reporter, 72 h; at 57.5 µM; stronger effect = lower value
# Procedure, shortened: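 Two-dose cell screen: HFF monolayers treated with compounds and infected with luciferase-expressing HCMV at 1 PFU/cell, 72 h at 37C, then lysed for luciferase measurement.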
# % is set by controls: 0 for no effect and ±100 for the full control effect.
row,SMILES,"activity change, negative = inhibition"
1,O=C(NC1CCC(O)CC1)c1ccccc1OCc1ccc(F)cc1 (stereo unspecified),-22.6%
2,CC(=O)c1ccc(NC(=O)CSc2nnc(NC(=O)Nc3ccccc3)s2)cc1,103%
3,O=C(NNc1nc(N2CCCC2)nc(N2CCCC2)n1)c1ccccc1,-66.4% (active)
4,Fc1ccc(-n2ncc3c(Nc4ccc(Oc5ccccc5)cc4)ncnc32)cc1,-35.2%
5,Nc1ccc(C(=O)OCC(=O)NC2CCCc3ccccc32)cc1[N+](=O)[O-] (stereo unspecified),-3.15%
6,COc1cccc(N=C2SC(C(=O)Nc3cccc(Cl)c3)CC(=O)N2C)c1 (stereo unspecified),-4.69%
7,Cc1ccc(C)c(N2CCN(C(=O)CCc3c(C)nc4c(c3C)c(=O)n(C)c(=O)n4C)CC2)c1,-21.4%
8,COc1ccc(OCC(=O)Nc2cc(C)c(Cl)cc2OC)c([N+](=O)[O-])c1,-64.3% (active)
9,CC1CCCCN1Cc1c(O)ccc2c(=O)c(-c3cccc(Cl)c3)c(C(F)(F)F)oc12 (stereo unspecified),11.3%
10,Cc1cc(Br)ccc1NC(=S)NC1CCCC1,-24.2%
11,COc1cc(/C=C(\C#N)C(=O)Nc2ccc3ccccc3c2)c([N+](=O)[O-])cc1OC,16.2%
12,COc1ccc(C(=O)C[n+]2ccc(N)c(C)c2C)cc1,-93.4% (active)
13,CCc1nc2onc(C)c2c(=O)n1CC(=O)O,9.29%
14,Cc1ccc(NC(=O)CCCn2c(=O)c3cccn3c3ccccc32)cc1Cl,4.78%
15,CCCC1=Nc2cc(C(=O)NCc3ccco3)ccc2Sc2ccccc21,-69.1% (active)
16,O=C(NNC(=O)C(O)c1ccccc1)NC1CCCCC1 (stereo unspecified),-11.7%
17,CCCCN(CCCNC(=O)c1cc(Nc2ccccc2OC)nc2ccccc12)c1ccccc1,-9.32%
18,Cc1cc(Cl)ccc1C(=O)C1CCCN(C(=O)c2nonc2C)C1 (stereo unspecified),-27.9%
19,COc1ccc(C2NC(=S)NC3=C2CCc2ccccc23)cc1OC (stereo unspecified),-13.4%
20,Cc1nc(NC(=O)C2CCCCC2)sc1C,62.5%
21,CC(C)(C)NC(=O)CSc1nc(-c2ccc(F)cc2)cc(C(F)(F)F)n1,-8.55%
22,COCC(C)NS(=O)(=O)c1ccc(N2CCCCS2(=O)=O)cc1 (stereo unspecified),-11.3%
23,Cc1oc2c(F)c(F)c(F)c(F)c2c1S(=O)(=O)Nc1cccc(C(F)(F)F)c1,-97.8% (active)
24,CCOc1ccccc1NC(=O)Cn1nnc(C(=O)NCc2cccs2)c1N,-78.3% (active)
25,CCOc1ccc(N(CC(=O)NCCc2ccc(OC)cc2)S(C)(=O)=O)cc1,-24%
26,Cc1ccc2nc(COc3cccc(NC(=O)Nc4ccc(C)c(Cl)c4)c3)cc(=O)n2c1,26.6%
